# Several values for one entry are separate records, joined by “and”; a condition that tells them apart may be missing. Equal values may be shown once. Compounds without any hit were thinned out: in the full panel of roughly 83,000, 20% have a hit.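 96-well plates, one dose, 48 hours. Percent growth reported; active if below 10.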 Activity calls are given as the source filed them.
# Experiments:
# Experiment in all cases: NCI-60 one-dose screen, 48 h (100 = growth as untreated, 0 = no growth, -100 = all killed)
# Details in all cases: 10 µM unless noted
# NCI-H23 lung = system: NCI-H23 lung
# NCI-H226 lung = system: NCI-H226 lung
# NCI-H322M lung = system: NCI-H322M lung
# HOP-62 NSCLC = system: HOP-62 NSCLC
# NCI-H460 lung = system: NCI-H460 lung
# HOP-92 NSCLC = system: HOP-92 NSCLC
# NCI-H522 lung = system: NCI-H522 lung
# A549/ATCC NSCLC = system: A549/ATCC NSCLC
# 786-0 renal = system: 786-0 renal
# COLO 205 colon = system: COLO 205 colon
SMILES,growth (NCI-H23 lung),growth (NCI-H226 lung),growth (NCI-H322M lung),growth (HOP-62 NSCLC),growth (NCI-H460 lung),growth (HOP-92 NSCLC),growth (NCI-H522 lung),growth (A549/ATCC NSCLC),growth (786-0 renal),growth (COLO 205 colon)
Cn1c(SCC(=O)c2ccc(Br)cc2)nc2ccccc2c1=O,85.3% (inactive),90.7% (inactive),95.8% (inactive),105% (inactive),102% (inactive),91.3% (inactive),86.4% (inactive),96.3% (inactive),91.2% (inactive),121% (inactive)
O=C(COc1ccc(/C=C2\C(=O)Nc3cc(Cl)ccc32)cc1)Nc1ccc(Cl)cc1,79.9% (inactive),79.1% (inactive),74.4% (inactive),76.7% (inactive),73.4% (inactive),90.8% (inactive),45.7% (inactive),68.8% (inactive),90.7% (inactive),81.3% (inactive)
CN(C)S(=O)(=O)c1ccc(-c2nc(C(Cl)Cl)nc3cc(-c4ccc(F)cc4)nn23)cc1,-3.27% (active),45.4% (inactive),31% (inactive),9.75% (active),1.94% (active),14.6% (inactive),-16.5% (active),7.5% (active),72.6% (inactive),2.25% (active)
Cc1ccc2c(n1)C(=O)C(Cl)=C(Nc1ccc(C#N)cc1)C2=O,92.3% (inactive),98.3% (inactive),109% (inactive),115% (inactive),100% (inactive),126% (inactive),52.4% (inactive),106% (inactive),80.4% (inactive),79.6% (inactive)
Cc1cc2nc3c4cc(C#N)ccc4n(CCN(C)C)c3nc2cc1C,-35% (active),-21.5% (active),-0.486% (active),4.29% (active),-42.3% (active),-19.1% (active),-52.1% (active),-67.2% (active),6.69% (active),-82.7% (active)
COc1ccc(-c2cnc(NC(=O)CCCCCCNC(=O)C(O)(O)C(F)(F)F)s2)cc1,-9.04% (active),5.81% (active),8.73% (active),1.79% (active),0.915% (active),-25.4% (active),-41.4% (active),-12.5% (active),14.9% (inactive),-70.8% (active)
CCCCCCCCCCCC(=O)NC(C)(C)C(=O)N1CCCC1C(=O)NC(C)(C)C(=O)NC(C)(C)C(=O)N1CCCC1C(=O)NC(C)(C)C(=O)NC(C)(C)C(=O)N1CCCC1C(=O)NC(C)C(=O)NCCC(=O)NC(C)C(=O)NC(C)(C)C(=O)NC(C)(C)C(=O)NC(C)(C)C(=O)NCCC(=O)NC(C)(C)C(=O)NC(C)(C)C(=O)NC(C)(C)C(=O)NC(C)C(=O)NCCC(=O)O (stereo not given),-92.9% (active),-61.8% (active),-99.6% (active),-93.3% (active),-79.7% (active),-96% (active),-89.8% (active),-77.9% (active),-96.3% (active),-89.2% (active)
Cc1ccc(N2CCN(C3=C(Cl)C(=O)c4ncccc4C3=O)CC2)cc1,35.6% (inactive),93.2% (inactive),97.4% (inactive),73.1% (inactive),44.8% (inactive),84.4% (inactive),45.2% (inactive),91.3% (inactive),99.5% (inactive),75.3% (inactive)
CC1CCN(CC(=O)Nn2c(COc3ccccc3)nc3ccccc3c2=O)CC1,91.7% (inactive),84.6% (inactive),95.4% (inactive),91.9% (inactive),90.6% (inactive),96.2% (inactive),75.4% (inactive),90.9% (inactive),99% (inactive),84.1% (inactive)
O=C(Nc1ccc(N2CCOCC2)cc1)Nc1ccc2c(ccn2C(=O)c2cccc(F)c2)c1,66.7% (inactive),41.4% (inactive),92.5% (inactive),31.1% (inactive),38.8% (inactive),31.4% (inactive),73.7% (inactive),59.5% (inactive),28.4% (inactive),82.1% (inactive)
C#CCOc1cccc(/C(N)=N/C(N)=N/c2nc3ccccc3s2)c1,50.2% (inactive),68.1% (inactive),96.3% (inactive),-36.3% (active),90.5% (inactive),125% (inactive),96.9% (inactive),10.8% (inactive),107% (inactive),119% (inactive)
CN1CCN(Cc2ccc(NC(=O)c3cncc(C#Cc4cnc5ccc(N)nn45)c3)cc2C(F)(F)F)CC1,4.35% (active),17.2% (inactive),12.4% (inactive),-1.79% (active),14.9% (inactive),-22.7% (active),12.5% (inactive),38.2% (inactive),50.1% (inactive),-41.8% (active)
CN1CCN(c2ccc(Nc3nc(NCCCNS(=O)(=O)c4ccc(F)cc4)c4sccc4n3)cc2)CC1,87% (inactive),99.4% (inactive),87.6% (inactive),91.5% (inactive),72% (inactive),37.8% (inactive),71% (inactive),77.9% (inactive),3.97% (active),50.5% (inactive)
C/C=C/CC(C)C(O)[C@H](NC(=O)[C@@H]1CCCN1C(=O)[C@](C)(CC)NC(=O)CCCCCCCCC)C(=O)N[C@@](C)(CC)C(=O)N[C@@H](CCC(N)=O)C(=O)N[C@H](CCC(N)=O)C(=O)NC(C)(C)C(=O)NC(C)(C)C(=O)N[C@@H](CCC(N)=O)C(=O)N[C@H](CC(C)C)C(=O)N[C@H](CO)CC(C)C (stereo not given in full),68.4% (inactive) and -71.3% (active),49% (inactive) and -24.9% (active),69.8% (inactive) and -15.9% (active),56.3% (inactive) and -78.5% (active),63.6% (inactive) and -72.2% (active),75.3% (inactive) and -53.5% (active),14.7% (inactive) and -74.4% (active),76% (inactive) and 9.75% (active),47.7% (inactive) and -80.3% (active),48.7% (inactive) and -50.7% (active)

# — PubChem BioAssay (NCI)
